An excerpt weighted towards active compounds, which were near 12% of everything screened.
Calpain2 inh = calpain II (pig) inhibition; hit rate 0.37% among 220,000; inhibition, % at 16 µM; purified calpain II, fluorogenic peptide substrate, 30 min; AID 1236;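 active = inhibition above about 50%, limit read from the data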
ROMK mod = human ROMK K+ channel modulation, primary screen. P48048. Tet-inducible ROMK, thallium flux fluorescence; actives lie on both sides. B-score at 10 µM. hit rate 2% among 130,000. AID 1918;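 active = signal ratio slope over the read window, or its plate-corrected B-score, at least 3 SD from the plate mean, either direction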;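 also: B-score of the F/F0 ratio slope over 7 to 12 s after thallium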
Target sequence (P48048 whole entry, looked up): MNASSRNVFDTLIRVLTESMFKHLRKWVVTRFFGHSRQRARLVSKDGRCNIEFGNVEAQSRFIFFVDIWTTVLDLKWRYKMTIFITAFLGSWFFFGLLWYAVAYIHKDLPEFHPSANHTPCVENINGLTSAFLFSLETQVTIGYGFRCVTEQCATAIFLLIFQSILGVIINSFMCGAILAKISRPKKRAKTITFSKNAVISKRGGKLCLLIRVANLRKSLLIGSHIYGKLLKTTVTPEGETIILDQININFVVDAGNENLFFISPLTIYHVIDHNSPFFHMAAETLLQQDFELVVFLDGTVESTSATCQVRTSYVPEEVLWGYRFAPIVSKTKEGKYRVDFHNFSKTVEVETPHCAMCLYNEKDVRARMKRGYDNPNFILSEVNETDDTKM
WT yeast gro inh = growth inhibition of WT yeast, mitochondrial fusion screen; inhibition, % at 10 µM; mitochondrial fusion phenotypic screen, WT strain; hit rate 2.1% among 190,000; AID 1362; in the data active = inhibition above about 58%; tested in S. cerevisiae
Cl transport mod = modulates chloride dependent transport by human KCC2; AID 1456; hit rate 2.2% among 190,000; KCC2 cells, thallium flux FluoZin-2 fluorescence; B-score of Tl+ flux slope (higher = more flux/activation; lower = inhibition) at 10 µM; Q9H2X9;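 active = thallium flux slope and its plate-corrected score both differing from the plate sample mean at a set confidence after two filtering rounds, in either direction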;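 also: slope of fluorescence scaled to starting intensity during 10 to 20 s after thallium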
Lmaj promast = reduces viability of Leishmania major promastigotes. AID 1063. inhibition, % at 10 µM. resazurin fluorescence viability. hit rate 9% among 200,000; in the data active = inhibition above about 50%;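 also: promastigotes grown with compound for 44 hours at 28 °C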
KCC2 secondary = KCC2 (human) modulation, secondary assay. hit rate 15% among 3,700. shares compounds with Cl transport mod. HEK293-KCC2, thallium flux, FluoZin2 fluorescence; hits give high values. AID 1713. normalised thallium flux (F/F0 slope) at 10 µM;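 active = thallium flux slope above the same plate's solvent-only control mean plus 3 SD; inconclusive = the two replicate wells disagree; inactive = no significant difference from solvent-only control wells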
KCC2 bumet counter = thallium flux persisting under bumetanide in KCC2 cells, counter-screen secondary assay; shares compounds with Cl transport mod; HEK293-KCC2 + bumetanide/ouabain, thallium flux FluoZin2; hits give high values; normalized thallium flux at 10 µM; hit rate 49% among 3,700;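 active = thallium entry rate above the same plate's blocked-transporter control wells by more than 3 SD; inconclusive = the two repeat wells disagree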;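 also: raw slope of fluorescence over initial fluorescence between 10 and 20 s after thallium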
KCC2 secondary2 = confirmation of human KCC2 transport modulators | shares compounds with Cl transport mod | HEK293-KCC2, thallium flux FluoZin2 fluorescence; actives lie on both sides; F/F0 rise rate, 10–20 s post-thallium | normalized thallium flux at 10 µM | hit rate 23% among 3,700 | AID 1715;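 active = thallium flux slope more than 3 SD above or below the plate's solvent-only control mean, mostly below; inconclusive = the two repeat wells disagreed; inactive = no significant shift from solvent-only controls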;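 also: raw slope with 0.1% DMSO as baseline and bumetanide as block control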
HEK293 Tl flux = acts in parental HEK cells, KCC2 counter-screen | hit rate 46% among 3,700 | HEK293 parental cells, thallium flux FluoZin2, ouabain; baseline-ratio fluorescence slope, 10–20 s after thallium | AID 1716 | shares compounds with Cl transport mod | thallium flux rate (normalised fluorescence) at 10 µM;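 active = thallium flux rate significantly above the same plate's solvent-only control wells, beyond their mean plus 3 SD; inconclusive = the two replicate wells gave conflicting results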
KCC2 retest ouab = modulates human KCC2 on retest with ouabain. AID 1717. raw Tl+ flux slope (below DMSO = inhibition, above = activation) at 10 µM. shares compounds with Cl transport mod. hit rate 48% among 3,700. HEK293-KCC2, thallium flux FluoZin2 fluorescence; bidirectional: low = inhibitor, high = activator;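 active = thallium flux slope beyond 3 SD from same-plate DMSO control mean in most replicates, usually higher, sometimes lower; inconclusive = repeat tests gave conflicting results; inactive = no significant difference from controls in most replicates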;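 also: slope of initial-normalized fluorescence between seconds 10 and 20 after thallium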
HEK counter2 = counter-screen for KCC2 modulators: effect in parental HEK293 cells. shares compounds with Cl transport mod. thallium flux FluoZin-2 fluorescence slope. thallium flux slope at 10 µM. hit rate 33% among 3,700;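 active = thallium flux slope above the same plate's solvent-control mean plus 3 SD in both duplicate wells; inconclusive = duplicate wells that disagreed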;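 also: run without ouabain in cells lacking the KCC2 cotransporter; slope of fluorescence scaled to its starting value between 10 and 20 s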
* marks the source's active call; other numbers are inactive results.

For O=C(Oc1c(Br)cc([N+](=O)[O-])cc1Br)c1cccnc1 the results were Calpain2 inh -2.7, ROMK mod -1.32, WT yeast gro inh -6.0, Cl transport mod -1.83 and Lmaj promast -5.5.
For Cc1ccc(S(=O)(=O)Nc2nc(C)c(C(=O)N/N=C/c3ccccc3)s2)cc1 the results were Calpain2 inh -7.0, ROMK mod -0.102, WT yeast gro inh 4.0, Cl transport mod 0.294 and Lmaj promast 1.5.
For COc1ccc(-c2cc(C(F)(F)F)c3c(=O)n(-c4ccccc4)[nH]c3n2)cc1 the results were Calpain2 inh 9.4, WT yeast gro inh 9.4, Cl transport mod -5.21*, Lmaj promast -9.7, KCC2 secondary 0.00721, KCC2 bumet counter 0.00747, KCC2 secondary2 0.0302, HEK293 Tl flux 0.00694, KCC2 retest ouab 0.0179* and HEK counter2 0.0106.
`CCn1c(-c2csc3c2CCC(C)C3)n[nH]c1=S` (centres undefined) gave Calpain2 inh 3.5, WT yeast gro inh 46.6, Cl transport mod 11.4*, Lmaj promast 35.6, KCC2 secondary 0.00711, KCC2 bumet counter 0.0274*, KCC2 secondary2 0.0353, HEK293 Tl flux 0.0236*, KCC2 retest ouab 0.0297* and HEK counter2 0.0141*.
Cc1ncc([N+](=O)[O-])n1CC(O)CCl (centres undefined) was read as Calpain2 inh -8.4, WT yeast gro inh -8.0, Cl transport mod -0.0178 and Lmaj promast -1.9.
`COc1cccc(NC(=O)Nc2ccncc2)c1` gave Calpain2 inh 18.9, ROMK mod 1.07, WT yeast gro inh 1.5, Cl transport mod -0.221 and Lmaj promast 14.9.
For O=c1[nH]c(CSc2nc3ccccc3s2)nc2cc(Cl)ccc12 the results were Calpain2 inh -30.3, ROMK mod 0.563, Cl transport mod 6.25*, KCC2 secondary 0.0107, KCC2 bumet counter 0.0143*, KCC2 secondary2 0.0329, HEK293 Tl flux inconclusive, KCC2 retest ouab inconclusive and HEK counter2 0.0114.
CCCC(=O)c1cc2c(cc1NC(=O)c1ccccc1F)OCCO2 was read as Calpain2 inh -17.0, ROMK mod -0.723, WT yeast gro inh -6.2, Cl transport mod -0.847 and Lmaj promast -2.9.
Screening NC(=O)NN=C1C2CCCC1C(c1ccccc1)NC2c1ccccc1 (centres undefined) returned Calpain2 inh 12.6 and Cl transport mod 0.335.
CCOC(=O)N1CCN(S(=O)(=O)c2ccc(C)c([N+](=O)[O-])c2)CC1 was read as Calpain2 inh 22.3, ROMK mod -0.0231, WT yeast gro inh 7.6, Cl transport mod 0.0396 and Lmaj promast -8.4.
`O=C(N/N=C/C1CC=CCC1)c1cc2ccccc2cc1O` (centres undefined) gave Calpain2 inh -6.5, ROMK mod -0.87, WT yeast gro inh 0.4, Cl transport mod 4.44*, Lmaj promast -1.2, KCC2 secondary inconclusive, KCC2 bumet counter 0.0285*, KCC2 secondary2 0.0358, HEK293 Tl flux 0.0154*, KCC2 retest ouab inconclusive and HEK counter2 0.0121*.
Screening CCOC(=O)c1cc2c(=O)[nH]ccc2nc1C returned WT yeast gro inh 27.2, Cl transport mod 12.7*, Lmaj promast 0.0, KCC2 secondary 0.0106, KCC2 bumet counter inconclusive, KCC2 secondary2 0.0292, HEK293 Tl flux 0.00738, KCC2 retest ouab 0.0329 and HEK counter2 0.0103.
`CN1CCS/C1=C/C=C1/SC(=S)N(Cc2ccccc2)C1=O` gave Calpain2 inh 22.9, ROMK mod -0.0564, WT yeast gro inh -11.2, Cl transport mod -0.14 and Lmaj promast 12.6.
`C/C(=N/NC(=O)CC1N=C(Cc2ccccc2)NNC1=O)c1cccnc1` (centres undefined) gave Calpain2 inh -11.1, ROMK mod 0.201, WT yeast gro inh -8.8, Cl transport mod 1.01 and Lmaj promast -3.9.
Screening CCCCCn1c(=S)[nH]c2cc(C(=O)N3CCCC3)ccc2c1=O returned Calpain2 inh 1.2, ROMK mod -0.79, WT yeast gro inh 1.0, Cl transport mod 2.25 and Lmaj promast -5.6.
For COc1ccc2nc(N=Nc3c(O)ccc4ccccc34)sc2c1 the results were Calpain2 inh -31.6, ROMK mod 0.87, WT yeast gro inh 12.1, Cl transport mod 13.5*, Lmaj promast 98.6*, KCC2 secondary 0.0131*, KCC2 bumet counter 0.0503*, KCC2 secondary2 0.0358, HEK293 Tl flux 0.0249*, KCC2 retest ouab 0.0336* and HEK counter2 0.0157*.
`CC(=O)Oc1ccc(-c2ccc(C(=O)Nc3cccc(S(=O)(=O)N4CCOCC4)c3)cc2)cc1` gave Calpain2 inh -58.7, ROMK mod 0.447, WT yeast gro inh -1.5, Cl transport mod 0.875 and Lmaj promast 15.4.
Cc1csc2ncc(C(=O)NCc3ccccn3)c(=O)n12 was read as Calpain2 inh -108.1, WT yeast gro inh 7.6, Cl transport mod 0.104 and Lmaj promast -0.9.
`Cc1nc(N2CCCCC2)nc(N2CCCCC2)c1C=O` gave Calpain2 inh 4.1, ROMK mod 0.709, WT yeast gro inh 2.4, Cl transport mod 0.243 and Lmaj promast -2.2.
For Cc1c(S(=O)(=O)c2ccccn2)c(N)n(Cc2cccc(Cl)c2)c1C the results were Calpain2 inh -28.4, ROMK mod -1.47 and Cl transport mod -1.05.
For COc1ccc(C(=O)NC(=S)NNC(=O)c2ccc3ccccc3n2)cc1 the results were Calpain2 inh -6.3, Cl transport mod 56.9*, KCC2 secondary inconclusive, KCC2 bumet counter 0.0721*, KCC2 secondary2 inconclusive, HEK293 Tl flux 0.0673*, KCC2 retest ouab 0.0629* and HEK counter2 0.042*.
CC(=O)c1nc2ccccc2n1S(=O)(=O)c1ccc(C)cc1 was read as ROMK mod -0.447, WT yeast gro inh 7.9, Cl transport mod 5.6*, Lmaj promast -2.7, KCC2 secondary 0.0113, KCC2 bumet counter inconclusive, KCC2 secondary2 0.0291, HEK293 Tl flux 0.0076, KCC2 retest ouab 0.0181 and HEK counter2 0.00998.

Screens as filed in PubChem.
